In the library only some 10% were active in any assay of this set; here they are far more common.
Six1-Eya2 inh = inhibitors of human Six1/Eya2 interaction; Q15475+O00167; AlphaScreen GST-Six1/His-Eya2 binding, biochemical; active compounds read low; activity change, % (no concentration beside the values); 360,000 compounds, 0.56% hits; AID 651725; in the data active = activity change below about -65%; inconclusive = mostly about -30% to -63%; also: % is scaled to controls: 0 for no effect and ±100 for the full control effect
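Six1/Eya2 binding was read as AlphaScreen signal after compounds were pinned into GST-Six1 plus His-tagged Eya2 (5X stock 250/500 nM) in pH 8.0 Tris/NaCl/TCEP buffer, beads added, then incubated 1 h, 37 C, dark.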
HP1b chromo inh = HP1-beta chromodomain-methylated histone interaction inhibition | 390,000 compounds, 0.56% hits | Potency, µM (highest dose often 114 µM), without a hit: at the highest dose activity change, negative = inhibition, usual class: inhibitors | AID 540317 | P83916 | AlphaScreen HP1-beta / biotin-H3K9me3 peptide binding; also: potency is read from the fitted curve at half-maximal effect; nearly all actives have a fitted effect of over 70% in size
Target sequence (P83916 whole entry, looked up): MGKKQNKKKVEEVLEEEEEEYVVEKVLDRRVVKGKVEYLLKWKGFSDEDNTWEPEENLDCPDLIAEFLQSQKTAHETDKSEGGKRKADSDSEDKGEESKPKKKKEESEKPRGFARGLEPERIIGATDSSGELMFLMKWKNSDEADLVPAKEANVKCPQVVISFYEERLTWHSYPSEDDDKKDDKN
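AlphaScreen: HP1-beta (50 nM) preformed 30 min with biotin-H3(1-18)K9me3 peptide (50 nM) in PBS pH 7.4, 0.01% Tween-20. Compound added for 30 min at RT, then streptavidin donor/nickel chelate acceptor beads (10 ug/mL) for 30 min.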
CtBP-E1A inh = CtBP/E1A binding inhibition; AlphaScreen GST-E1A/His-CtBP binding, 1536-well; active compounds read low; activity change, % (concentration not given with the values); 340,000 compounds, 0.49% hits; in the data active = activity change below about -65%; inconclusive = mostly about -30% to -63%; also: % is scaled to controls: 0 for no effect and ±100 for the full control effect
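In 5 uL wells, 23 nL compound meets equimolar GST-E1A and His-CtBP (5X stock 125 nM each) for 2 h, 37 °C. Beads (5X, 50 ug/mL) then 1 h, 37 °C, dark.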
JMJD2A Tudor = JMJD2A Tudor domain (human) inhibition. AlphaScreen JMJD2A-Tudor / H3K4me3 peptide binding. Potency, µM (titrated, usually from 114 µM), inactives show top-dose activity change, negative = inhibition, most hits filed as inhibitors. O75164. 390,000 compounds, 4.4% hits; also: potency is read from the fitted curve at half-maximal effect; % is scaled to controls: 0 for no effect and ±100 for the full control effect; nearly all actives have a fitted effect of over 50% in size
BAZ2B inh = inhibitors of human BAZ2B bromodomain. AlphaScreen BAZ2B-H3K14Ac peptide displacement. 360,000 compounds, 4.4% hits. Potency, µM (doses to about 114 µM), inactives show top-dose activity change, negative = inhibition, usual class: inhibitors. Q9UIF8; also: potency is read from the fitted curve at half-maximal effect; % is scaled to controls: 0 for no effect and ±100 for the full control effect; nearly all actives have a fitted effect of over 60% in size
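Inhibition is scored as reduced AlphaScreen emission. The BAZ2B/b-H3(5-23)K14Ac complex (50 nM each) in PBS pH 7.4, 0.01% Tween-20 meets compound (up to 110 uM) for 30 min at RT before bead addition.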
G9a block = inhibitors of human histone lysine methyltransferase G9a; Q96KQ7; G9a H3K9 monomethylation, AlphaScreen, 2 h; Potency, µM (highest dose often 102 µM), for inactives: top-dose activity, negative = inhibition, most hits filed as inhibitors; 350,000 compounds, 8.8% hits; AID 504332; also: potency is read from the fitted curve at half-maximal effect; % is scaled to controls: 0 for no effect and ±100 for the full control effect; nearly all actives have a fitted effect of over 75% in size
Target sequence (Q96KQ7 913-1193 limits assumed): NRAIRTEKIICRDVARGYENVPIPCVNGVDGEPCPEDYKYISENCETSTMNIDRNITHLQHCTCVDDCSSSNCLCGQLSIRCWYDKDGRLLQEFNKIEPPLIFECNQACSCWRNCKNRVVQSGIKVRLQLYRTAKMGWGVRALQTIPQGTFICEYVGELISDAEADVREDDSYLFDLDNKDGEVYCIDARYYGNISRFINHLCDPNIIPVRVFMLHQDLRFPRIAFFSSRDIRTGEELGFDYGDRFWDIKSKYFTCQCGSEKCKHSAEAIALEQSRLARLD
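Enzyme 20 nM + cpd, 15 min RT; add b-H3K9 pep 500 nM / SAM 20 uM; 2 h RT; anti-H3K9me1 Ab 0.5 ug/mL + SA donor / anti-rabbit acceptor beads 20 ug/mL each, 10 min; AlphaScreen read.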
Active calls of the source: *; ? = inconclusive; nt = no result shown; ! = a repeat was not active; [ ] = dose if it differs, or a comment. Unless noted, calls follow the shape of the dose curve; as a rule, active = well fitted inhibition curve with a large enough effect; inconclusive = small, poorly fitted or top-dose-only effect; inactive = no such curve, though single readings can be large or run the other way.

SMILES	Six1-Eya2 inh	HP1b chromo inh	CtBP-E1A inh	JMJD2A Tudor	BAZ2B inh	G9a block
O=C(Cn1c(=O)n(Cc2ccco2)c(=O)c2cccnc21)Nc1ccccc1F	nt	28%	nt	-5%	1%	3%[59 µM]
COc1ccc(CN2CCC(Cc3ccccc3)CC2)c(C)c1C	0	-15%	5	28µM*	?	?
CC(C)OCCCNC(=S)Nc1ccc(S(N)(=O)=O)cc1	2	32µM*	10	89µM*	-1%	10µM*
COc1cccc(NC(=O)Nc2cccs2)c1	-19	10%	-5	-18%	8%	10µM*
COCCNc1nnc(SCC(=O)Nc2cc(-c3ccccc3)nn2-c2ccccc2)s1	2	15%	-1	-36%	-38%	79µM*
Cc1n[nH]c(C)c1S(=O)(=O)N(CC(=O)NCc1ccccc1Cl)c1ccc(C(C)C)cc1	nt	12%	nt	-32%	nt	-30%[59 µM]
CCN1CCN(C(=O)/C=C/c2ccc(C)o2)CC1	6	15%	-1	-12%	11%	10µM*
Cc1ccc(-c2nn3c(=O)cc(CN4CCN(C(=O)/C=C/c5ccccc5)CC4)nc3s2)cc1	nt	23%[57 µM]	nt	4%	3%	3%[59 µM]
COc1cccc2cc(C(=O)NNC(=O)c3ccc(Br)cc3)c(=O)oc12	-2	?	0	79µM*	-8%	45µM*
Cc1nc(=S)n(-c2ccccc2)[nH]1	0	43%	2	7.1µM*	6%	14µM*
O=C(CCS(=O)(=O)c1cc(Br)cc2c1N(C(=O)C1CC1)CC2)Nc1ccc(F)cc1	nt	19%	nt	-16%	-6%	-17%[59 µM]
CCN(c1ccccc1C)S(=O)(=O)c1nnc(NC(=O)c2ccccc2C)s1	nt	-10%	nt	?	?	2.5µM*
CCC(=O)N1CCc2cc(Br)cc(S(=O)(=O)CCC(=O)N(C)c3cccc(C)c3)c21	nt	?	nt	50µM*	45µM*	-3%[12.7 µM]
Cc1cc(C)c2c(-n3cccc3)c(C(=O)NCCCN3CCCCC3C)sc2n1 (stereo not drawn)	nt	32%	nt	-20%	?	-40%[59 µM]
c1ccc(-c2nn3c(Cn4nnc5ccccc54)nnc3s2)cc1	-2	?	10	?	1%	3.2µM*
Cc1csc(N2CCN(c3cc4nc(-c5ccncc5)[nH]c4cc3Cl)CC2)n1	0	25%	-1	79µM*	?	7.9µM*
CCCCCOc1ccc(/C=C/C(=O)Nc2sc(C)c(C)c2C(=O)OCC)cc1OC	nt	-9%	nt	-21%	2%	?
COc1cc(CN2CCN(S(=O)(=O)c3ccc(F)cc3)CC2)cc(OC)c1OC	-1	?	14	7.9µM*	5%	7.9µM*!
O=C(O/N=C1\CCCCC1c1ccc([N+](=O)[O-])cc1[N+](=O)[O-])c1c(F)cccc1F (stereo not drawn)	?	-31%	?	45µM*	?	40µM*
COc1ccc(-c2[nH]n(-c3ccc([N+](=O)[O-])cc3)c(=O)c2C=NCc2ccc(F)cc2)cc1	-1	9%	0	-26%	4%	-14%[59 µM]
O=C(Nc1ccccc1C(=O)NC(Cc1ccc(O)cc1)C(=O)O)c1ccccc1 (stereo not drawn)	12	6%	3	-14%	-16%	45µM*
CCOc1ccccc1N1CCN(S(=O)(=O)CC)CC1	10	9%	-1	-18%	-4%	40µM*
Cc1cccc(NC(=O)c2ccc(-c3ccccc3[N+](=O)[O-])o2)c1	?	-6%	-18	?	?	-4%[0.501 µM]
COCCCNC1=C(C#N)C(=O)NC(c2cccc([N+](=O)[O-])c2)S1 (stereo not drawn)	11	nt	0	nt	nt	nt
Cn1ncc2c(Nc3cc(C(F)(F)F)ccc3Cl)ncnc21	nt	23%	nt	-17%	3%	-10%[59 µM]
SMILES	Six1-Eya2 inh	HP1b chromo inh	CtBP-E1A inh	JMJD2A Tudor	BAZ2B inh	G9a block
Fc1ccc(Nc2c(-c3c[nH]c4ccccc34)nc3ccccn23)cc1	nt	?	nt	35µM*	?	?
CCc1nc2oc3ccccc3c(=O)c2c(=O)n1Cc1ccccc1	-5	33%	-16	-15%	-1%	?
O=C(Nc1ccc(CN2CCOCC2)cc1)c1ccc(-c2cccc(Cl)c2)o1	-8	-13%	-6	-34%	?	18µM*
CCN(CC)CCCNC(=O)c1c(C)oc2ncn(CC(C)C)c(=O)c12	nt	16%	nt	-10%	9%[57.1 µM]	-25%[59 µM]
C[N+](C)(C)CCCN1C(=O)CCCC1=O	7	16%	2	56µM*	?	-53%
COc1ccc(NC(=O)Cn2ncc3c2-c2ccccc2OC3)cc1Cl	nt	16%	nt	-10%	3%	-1%[59 µM]
COc1ccc(CCNC(=O)c2cc(Nc3cc(C)cc(C)c3)nc3ccccc23)cc1OC	nt	40%	nt	-19%	nt	8%[59 µM]
COc1ccc(-n2c(C)cc(/C=N/Nc3nnc(C)n3N)c2C)cc1	-4	-34%	-13	?	?	11µM*
O=C(CCCn1c(SCC(=O)c2ccc(O)c(O)c2)nc2ccccc2c1=O)NCC1CCCO1 (stereo not drawn)	-8	-11%	-7	32µM*	?	35µM*
Cn1c(N)c(C(=O)COC(=O)c2cc(-c3ccccc3)nc3ccccc23)c(=O)n(Cc2ccccc2)c1=O	-1	9%	1	-33%	-10%	?
CS(=O)(=O)Nc1ccc2c(c1)ncn2CCc1ccccc1	-1	32%	-3	-11%	0%	24%[2.33 µM]
Cc1c(Cl)cccc1NC(=S)N=Nc1c(O)n(CN2CCOCC2)c2ccccc12	-24	1%	-18	?	?	?
CC1CCCC(C)N1/N=C/c1ccccc1F (stereo not drawn)	-5	?	-5	3.2µM*	50µM*	3.2µM*
COc1cc(C=NO)nc(-c2ccccn2)c1	-92*	40%	3	14µM*	nt	nt
Cc1nn(-c2ccccc2)c2sc(C(=O)Nc3cccc(Cl)c3)cc12	nt	43%	nt	8%	13%	-37%[59 µM]
Cc1ccc(NC(=O)c2c(C)oc3c2C2=NCCN2C=N3)cc1F	nt	18%	nt	-10%	-15%	10%[59 µM]

Screening data deposited in PubChem BioAssay by National Center for Advancing Translational Sciences (NCATS).
